Calls of active or inactive are those of the source.
What was measured:
[1] = system: Plasmodium falciparum Sir2 (PF13_0152, Sir2A); assay: Plasmodium falciparum Sir2A binding compounds – biochemical, small-molecule microarray, 635 nm fluorescence, primary screen (AID 1098); settings: fluorescence 635 nm, higher = more signal;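 note: score merges spot fluorescence intensity with its signal-to-noise ratio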
[2] = probe aDKK1 binding to arrayed compounds – biochemical, biotinylated probe, 635/667 nm fluorescence, primary screen (AID 1099); settings: small-molecule microarray, higher = more signal;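 note: score merges 667nm spot fluorescence with signal to noise across triplicate slides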
[3] = probe aCHRDL2 binding to arrayed compounds – biochemical, biotinylated probe, 635/667 nm fluorescence, primary screen (AID 1100); settings: small-molecule microarray, higher = more signal
[4] = change in splice reporter luminescence, either direction, cell-based, HEK293, spliceosome inhibition project, primary screen (AID 1101); settings: HEK293 splicing luciferase reporter, 24 h, higher = more signal, called active from +8 up or from −8 down;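 note: HEK293 cells carrying a splicing-competent luciferase reporter gene; test concentration not given here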
[5] = target: Fibroblast growth factor 10 (Homo sapiens) (UniProt O15520); assay: compounds binding fibroblast growth factor 10 – biochemical, small-molecule microarray, 635 nm fluorescence, primary screen (AID 1102); settings: FGF10 binding, fluorescence 635 nm, higher = more signal
[6] = system: glycogen synthase kinase-3 (GSK3A per assay name; protocol says GSK3B); assay: compounds binding glycogen synthase kinase-3 – biochemical, small-molecule microarray, 635 nm fluorescence, GSK3A, primary screen (AID 1103); settings: fluorescence 635 nm, higher = more signal; note: the record names both GSK3A and GSK3B
[7] = target: Epidermal growth factor receptor (Homo sapiens) (UniProt P00533); assay: compounds binding epidermal growth factor receptor – biochemical, small-molecule microarray, 635 nm fluorescence, primary screen (AID 1104); settings: EGFR binding, higher = more signal;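 note: score merges 667 nm emission intensity with spot signal to noise over triplicate slides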
[8] = target: Follistatin-related protein 3 (Homo sapiens) (UniProt O95633); assay: compounds binding follistatin-related protein 3 – biochemical, small-molecule microarray, 635 nm fluorescence, primary screen (AID 1105); settings: FSTL3 binding, higher = more signal;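 note: score merges emission near 667 nm and signal to noise per printed spot across three slides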
[9] = target: Dickkopf-related protein 1 (Homo sapiens) (UniProt O94907); assay: small molecules binding DKK1 protein – biochemical, small-molecule microarray, 635 nm fluorescence scan, primary screen (AID 1106); settings: higher = more signal;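 note: score merges emission near 667 nm with signal to noise over three replicate slides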
[10] = system: Inhibin beta A chain (activin A); assay: small molecules binding activin A – biochemical, small-molecule microarray, 635 nm fluorescence scan, primary screen (AID 1107); settings: INHBA, higher = more signal;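 note: mouse activin A protein probed at 4.33 µg/mL on printed slides; score merges bound-protein fluorescence near 667 nm with spot signal-to-noise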
[11] = system: Human papillomavirus type 1a protein E7 (residues 44-93); assay: small molecules binding HPV E7 44-93 – biochemical, small-molecule microarray, residues 44-93, 635 nm fluorescence, primary screen (AID 1108); settings: fluorescence 635 nm, higher = more signal;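 note: E7 fragment applied at 1 µg/mL in TBST for 1 h at 4 C; score combines spot fluorescence with its signal to noise ratio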
[12] = hepatitis C replication reporter changes, two-sided – Huh7 cells, luciferase reporter, HCV replication inhibitor project, primary screen (AID 1109); settings: Huh7 HCV replicon luciferase reporter, 48 h; higher = more signal;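 note: huh7 hepatoma cells harbouring a luciferase neomycin HCV replicon reporter; luciferase luminescence as measure of HCV replicon replication; test concentration not given here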
[13] = target: Left-right determination factor 2 (Homo sapiens) (UniProt O00292); assay: small molecules binding LEFTY2 protein – biochemical, small-molecule microarray, 635 nm fluorescence scan, primary screen (AID 1110); settings: higher = more signal
[14] = target: Calmodulin-1 (Homo sapiens) (UniProt P0DP23); assay: small molecules binding calmodulin-1 with EGTA – biochemical, small-molecule microarray, Cy5-labelled CALM1, profiling panel (AID 1111); settings: Cy5-CALM1 binding fluorescence, higher = more signal;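 note: labelled calmodulin applied in Tris saline Tween buffer holding calcium plus EGTA and DTT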
[15] = target: Calmodulin-1 (Homo sapiens) (UniProt P0DP23); assay: small molecules binding Ca-loaded calmodulin-1 – biochemical, small-molecule microarray, Cy5-labelled CALM1, plus calcium, artefact control for SMM control-protein annotation, profiling panel (AID 1112); settings: Cy5-CALM1 binding fluorescence, higher = more signal;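 note: score merges spot fluorescence with signal to noise from triplicate slides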
[16] = probe aWnt5a binding to arrayed compounds – biochemical, biotinylated probe, 635/667 nm fluorescence, primary screen (AID 1113); settings: small-molecule microarray, higher = more signal;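 note: score merges 667 nm fluorescence intensity with signal-to-noise per printed feature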
[17] = probe aShh binding to arrayed compounds – biochemical, biotinylated probe, 635/667 nm fluorescence, primary screen (AID 1114); settings: small-molecule microarray, higher = more signal;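 note: probe is biotin-labelled aShh protein from a stem cell growth factor screen; measures binding of labelled protein to compounds printed on the slide; score merges feature fluorescence at 667 nm with signal-to-noise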
[18] = probe aNog binding to arrayed compounds – biochemical, biotinylated probe, 635/667 nm fluorescence, primary screen (AID 1115); settings: small-molecule microarray, higher = more signal;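 note: probe is biotinylated aNog protein used at 0.15 µg/mL for 1 h at 4 C; z-score combines 667 nm fluorescence of each spot with its signal to noise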
[19] = target: Torsin-1A-interacting protein 1 (Homo sapiens) (UniProt Q5JTV8); assay: compound microarray binding of lysate hLAP1 – cell lysate, small-molecule microarray, COS7 lysate, 635/667 nm fluorescence, primary screen (AID 1116); settings: 635 nm fluorescence, higher = more signal
[20] = target: Alpha-bungarotoxin (Bungarus multicinctus) (UniProt P60615); assay: compounds binding labelled alpha-BTX control protein – biochemical, small-molecule microarray, Alexa647 label, 635/667 nm fluorescence, artefact control for SMM control protein annotation, profiling panel (AID 1117); settings: alpha-BTX-A647 binding fluorescence, higher = more signal
Sequence of Alpha-bungarotoxin (Bungarus multicinctus) (P60615 whole entry, looked up): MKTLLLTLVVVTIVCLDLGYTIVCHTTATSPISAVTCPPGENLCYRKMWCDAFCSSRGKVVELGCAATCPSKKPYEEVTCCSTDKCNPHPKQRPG

Sequence of Follistatin-related protein 3 (Homo sapiens) (O95633 whole entry, looked up): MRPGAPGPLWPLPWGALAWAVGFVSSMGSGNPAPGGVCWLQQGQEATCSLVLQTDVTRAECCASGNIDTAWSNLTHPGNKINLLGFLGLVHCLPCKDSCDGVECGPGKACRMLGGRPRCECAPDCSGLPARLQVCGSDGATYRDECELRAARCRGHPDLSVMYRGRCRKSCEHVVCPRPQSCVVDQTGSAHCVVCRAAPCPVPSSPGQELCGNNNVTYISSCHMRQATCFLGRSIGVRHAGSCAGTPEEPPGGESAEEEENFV
Sequence of Dickkopf-related protein 1 (Homo sapiens) (O94907 whole entry, looked up): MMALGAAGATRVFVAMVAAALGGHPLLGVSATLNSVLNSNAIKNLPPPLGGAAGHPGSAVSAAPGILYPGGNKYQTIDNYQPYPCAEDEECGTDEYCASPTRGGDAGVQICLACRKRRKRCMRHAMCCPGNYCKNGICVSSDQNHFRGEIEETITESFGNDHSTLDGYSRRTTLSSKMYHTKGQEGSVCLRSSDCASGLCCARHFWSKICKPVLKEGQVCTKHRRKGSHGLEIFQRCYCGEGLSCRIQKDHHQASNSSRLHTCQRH
Sequence of Torsin-1A-interacting protein 1 (Homo sapiens) (Q5JTV8 whole entry, looked up): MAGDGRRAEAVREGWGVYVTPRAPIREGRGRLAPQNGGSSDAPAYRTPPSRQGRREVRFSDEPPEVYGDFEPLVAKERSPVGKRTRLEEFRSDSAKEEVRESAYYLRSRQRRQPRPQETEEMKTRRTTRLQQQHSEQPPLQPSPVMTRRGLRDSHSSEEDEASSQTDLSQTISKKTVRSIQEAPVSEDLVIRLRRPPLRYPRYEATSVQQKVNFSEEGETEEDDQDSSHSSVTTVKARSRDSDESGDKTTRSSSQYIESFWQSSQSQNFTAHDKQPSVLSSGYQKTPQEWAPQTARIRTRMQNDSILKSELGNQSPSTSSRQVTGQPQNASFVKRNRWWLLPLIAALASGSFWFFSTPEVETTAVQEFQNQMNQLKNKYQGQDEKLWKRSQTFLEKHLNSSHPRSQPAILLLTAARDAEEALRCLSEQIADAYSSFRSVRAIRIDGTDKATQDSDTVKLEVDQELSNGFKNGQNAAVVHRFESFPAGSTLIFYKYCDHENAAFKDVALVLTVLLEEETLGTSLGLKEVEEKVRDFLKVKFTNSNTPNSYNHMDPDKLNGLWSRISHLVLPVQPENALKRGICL
Sequence of Fibroblast growth factor 10 (Homo sapiens) (O15520 whole entry, looked up): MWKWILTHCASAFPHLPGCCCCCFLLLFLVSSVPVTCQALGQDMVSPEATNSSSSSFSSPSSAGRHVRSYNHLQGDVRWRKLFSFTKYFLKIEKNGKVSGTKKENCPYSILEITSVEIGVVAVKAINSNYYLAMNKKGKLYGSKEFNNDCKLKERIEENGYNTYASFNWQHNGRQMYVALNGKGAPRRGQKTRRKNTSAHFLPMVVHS
Sequence of Left-right determination factor 2 (Homo sapiens) (O00292 whole entry, looked up): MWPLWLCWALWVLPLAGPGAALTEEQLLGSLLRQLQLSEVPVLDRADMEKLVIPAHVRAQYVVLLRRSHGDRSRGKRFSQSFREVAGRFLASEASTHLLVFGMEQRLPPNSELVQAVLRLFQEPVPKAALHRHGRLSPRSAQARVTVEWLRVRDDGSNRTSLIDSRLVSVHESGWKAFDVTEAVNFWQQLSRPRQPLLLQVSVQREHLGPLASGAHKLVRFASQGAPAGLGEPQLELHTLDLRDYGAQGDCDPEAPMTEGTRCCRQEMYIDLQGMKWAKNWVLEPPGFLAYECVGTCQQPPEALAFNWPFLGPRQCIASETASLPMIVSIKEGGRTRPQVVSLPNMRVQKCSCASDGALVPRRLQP
Sequence of Epidermal growth factor receptor (Homo sapiens) (P00533 whole entry, looked up): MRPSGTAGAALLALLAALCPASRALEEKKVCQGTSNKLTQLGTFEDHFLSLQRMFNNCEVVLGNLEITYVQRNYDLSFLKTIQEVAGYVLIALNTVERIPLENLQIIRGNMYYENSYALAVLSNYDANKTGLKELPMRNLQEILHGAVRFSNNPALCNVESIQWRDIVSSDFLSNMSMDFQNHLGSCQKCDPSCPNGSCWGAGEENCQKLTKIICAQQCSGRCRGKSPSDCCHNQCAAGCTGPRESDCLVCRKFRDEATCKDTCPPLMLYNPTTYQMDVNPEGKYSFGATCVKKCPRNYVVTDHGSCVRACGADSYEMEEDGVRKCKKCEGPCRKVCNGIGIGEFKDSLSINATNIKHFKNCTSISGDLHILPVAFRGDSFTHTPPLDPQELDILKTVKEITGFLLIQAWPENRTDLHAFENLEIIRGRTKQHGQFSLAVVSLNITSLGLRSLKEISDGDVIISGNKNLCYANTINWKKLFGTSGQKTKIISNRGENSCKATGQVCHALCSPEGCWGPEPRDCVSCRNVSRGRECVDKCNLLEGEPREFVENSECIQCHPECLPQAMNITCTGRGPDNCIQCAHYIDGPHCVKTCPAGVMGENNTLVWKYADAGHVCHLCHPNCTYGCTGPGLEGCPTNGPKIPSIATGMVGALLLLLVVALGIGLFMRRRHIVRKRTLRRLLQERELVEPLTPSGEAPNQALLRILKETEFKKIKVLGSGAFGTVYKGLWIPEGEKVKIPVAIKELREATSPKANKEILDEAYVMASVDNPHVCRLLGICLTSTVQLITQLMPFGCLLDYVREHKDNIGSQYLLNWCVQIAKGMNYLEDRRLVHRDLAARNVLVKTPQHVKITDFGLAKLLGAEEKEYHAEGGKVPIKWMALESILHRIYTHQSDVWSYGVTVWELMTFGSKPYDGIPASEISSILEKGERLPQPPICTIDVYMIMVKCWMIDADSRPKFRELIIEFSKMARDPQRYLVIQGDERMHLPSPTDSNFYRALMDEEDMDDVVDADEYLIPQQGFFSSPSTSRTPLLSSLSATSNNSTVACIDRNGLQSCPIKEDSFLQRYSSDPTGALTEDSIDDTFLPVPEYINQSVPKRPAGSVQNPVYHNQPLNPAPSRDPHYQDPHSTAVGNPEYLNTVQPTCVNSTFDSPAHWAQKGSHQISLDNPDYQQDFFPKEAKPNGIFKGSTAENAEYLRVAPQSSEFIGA

Row | SMILES | composite z-score [1] | composite z-score [2] | composite z-score [3] | z-score [4] | composite z-score [5] | composite z-score [6] | composite z-score [7] | composite z-score [8] | composite z-score [9] | composite z-score [10] | composite z-score [11] | z-score [12] | composite z-score [13] | composite z-score [14] | composite z-score [15] | composite z-score [16] | composite z-score [17] | composite z-score [18] | composite z-score [19] | composite z-score [20]
1 | COC(=O)C(CC#Cc1ccc2c(c1)[C@]1(C(=O)N2)[C@H](C(=O)O)[C@H]2C(=O)O[C@H](c3ccccc3)[C@H](c3ccccc3)N2[C@@H]1c1ccc(OCCO)cc1)C(=O)OC | 1.53 | 0.393 | 0.799 | -1.31 (inactive) | 1.15 | 0.987 | -0.199 | 0.0514 | -0.611 | 0.117 | 0.738 | -0.555 | 0.155 | 2.16 | 0.717 | -0.0229 | 0.166 | 0.78 | 1.5 | 3.51
2 | COC(=O)[C@@]1(CCC(=O)OC(C)(C)C)COC(c2ccc(OCCCO)cc2)=N1 | -1.07 | 0.623 | 1.18 | -0.493 (inactive) | -1.2 | -1.19 | -1.82 | -2.47 | -2.17 | -0.0726 | -1.42 | 0.136 | -1.57 | -0.683 | 0.674 | -0.197 | -0.0626 | 0.424 | -0.123 | -0.741
3 | CC(C)N1C(=O)c2ccccc2[C@@H](C(=O)NCc2ccccc2)[C@@H]1c1ccc(CO)cc1 | 1.05 | 0.326 | 0.932 | -0.242 (inactive) | -0.844 | 0.192 | -0.183 | -0.0398 | -0.319 | 0.481 | 0.319 | 0.313 | -0.514 | -0.808 | 0.306 | -0.178 | -0.203 | 0.198 | 0.481 | -1.92
4 | C=CCC(OC(C)=O)[C@@H]1[C@@H](N(Cc2ccc(-c3ccccc3)cc2)C(=O)c2ccc(-c3ccccc3)cc2)c2cc(OCCCO)ccc2N1C(=O)c1ccc(-c2ccccc2)cc1 (stereo not given in full) | -0.104 | 0.603 | 0.672 | -1.34 (inactive) | -0.132 | -0.0347 | -0.137 | 0.145 | -0.141 | 1.11 | -0.172 | 0.967 | 0.337 | 0.681 | 0.92 | -0.11 | -0.324 | 0.347 | 0.315 | 0.459
5 | C[N+](C)(C)CCCCNC(=O)[C@@H]1C[C@@H]2C(=O)NCC(=O)N2[C@@H]1c1cccc(OCCO)c1 | 0.594 | -0.365 | -0.211 | -1.49 (inactive) | 1.16 | 0.68 | 0.627 | 1.39 | 1.72 | -0.0907 | 0.299 | 0.703 | 1.08 | -0.189 | -0.131 | 0.0519 | 0.0756 | 0.145 | 1.66 | 1.89
6 | C[N+](C)(C)CCCC[C@@H]1NC(=O)[C@@H]2C[C@H](C(=O)NCCCCCNC(=O)CS)[C@H](c3ccc(O)cc3)N2C1=O | 1.3 | -0.0611 | 0.346 | 4.12 (inactive) | 0.0481 | -0.638 | -0.849 | 0.0788 | 0.171 | 0.57 | -0.643 | -0.0298 | -0.739 | 0.21 | 0.669 | -0.191 | 0.138 | 0.208 | 2.19 | 1.12
